For nine molecules, z-score and composite z-score results are on record in PubChem BioAssay.

SMILES strings stand for the structures. The source made the active and inactive calls. Unless noted, the rule behind the calls is not given here.

Test [1] is described as follows: compound effects on lung adenocarcinoma cell viability – A549, calcein-AM fluorescence, 48 h, basal, profiling panel (AID 1162). Note: test concentration not given here. The conditions noted are these: higher = more signal.
A short description of test [2]: compound effects on differentiated 3T3-L1 adipocyte viability – cell-based, 3T3-L1 adipocytes, calcein-AM fluorescence, 48 h, basal, profiling panel (AID 1163). Note: test concentration not given here. The conditions noted are these: 3T3-L1 adipocytes viability, higher = more signal.
The nature of test [3]: compound effects on hepatocellular carcinoma cell viability – HepG2, calcein-AM fluorescence, 48 h, basal, profiling panel (AID 1164). Note: test concentration not given here. The conditions noted are these: higher = more signal.
The nature of test [4]: compound effects on multiple myeloma cell viability – MM1S, calcein-AM fluorescence, 48 h, basal, profiling panel (AID 1165). Note: test concentration not given here. The conditions noted are these: higher = more signal.
Test [5] can be described thus: calcein-AM signal in unstimulated myeloma cells – cell-based, calcein-AM fluorescence, 48 h, PK04 Diversity Set, profiling panel (AID 1166).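 Note: cells grown under basal conditions without added stimulus; test concentration not given here.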 The conditions noted are these: RPMI8226 myeloma viability, higher = more signal.
Test [6] can be described thus: JC-1 mitochondrial signal, unstimulated HepG2 cells – cell-based, JC-1 fluorescence, 24 h, 100 nL compound, profiling panel (AID 1167). Note: test concentration not given here. The conditions noted are these: HepG2 mitochondrial potential, higher = more signal.
Test [7] can be described thus: JC-1 mitochondrial signal, unstimulated adipocytes – cell-based, JC-1 fluorescence, 3T3-L1 adipocytes, 24 h, 100 nL compound, profiling panel (AID 1168). Note: test concentration not given here. The conditions noted are these: JC-1 mitochondrial fluorescence, higher = more signal, called active from +8 up or from −8 down.
The nature of test [8]: JC-1 mitochondrial signal, unstimulated myeloma cells – cell-based, JC-1 fluorescence, RPMI8226, 24 h, 100 nL compound, profiling panel (AID 1169). Note: test concentration not given here. The conditions noted are these: JC-1 mitochondrial potential fluorescence, higher = more signal.
Test [9] can be described thus: JC-1 mitochondrial signal, unstimulated MM1S myeloma – cell-based, JC-1 fluorescence, 24 h, 100 nL compound, profiling panel (AID 1170). Note: test concentration not given here. The conditions noted are these: MM1S mitochondrial potential, higher = more signal.
Test [10] can be described thus: resazurin metabolic signal in A549 cells – cell-based, resazurin fluorescence, 24 h, PK04 Diversity Set, profiling panel (AID 1171). Note: test concentration not given here. The conditions noted are these: A549 viability, higher = more signal, called active from +8 up or from −8 down. For orientation: Resazurin is reduced to fluorescent resorufin, in cell work by metabolically active cells.
Test [11] is described as follows: resazurin metabolic signal in HepG2 cells – cell-based, resazurin fluorescence, 24 h, PK04 Diversity Set, profiling panel (AID 1172). Note: test concentration not given here. The conditions noted are these: HepG2 viability, higher = more signal.
The nature of test [12]: budding yeast growth changes without added modifier – OD600, strain BY4716, 24 h, basal condition, primary screen (AID 1173). The conditions noted are these: S. cerevisiae BY4716 growth, OD600, 24 h; higher = more signal, called active from +8 up or from −8 down.
Test [13] in a line: viability profiling in MM1S myeloma cells – cell-based, resazurin fluorescence, basal, 24 h, PK04 Diversity Set, profiling panel (AID 1174). Note: test concentration not given here. The conditions noted are these: higher = more signal, called active from +8 up or from −8 down.
In test [14] the target is Dihydroorotate dehydrogenase (quinone), mitochondrial (Plasmodium falciparum (isolate 3D7)) (UniProt Q08210). In words: inhibition of P. falciparum DHODH – biochemical, C-terminal His tag, absorbance 600 nm, primary screen (AID 1175).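 Note: recombinant parasite enzyme with a five histidine tag at its C terminus; test concentration not given here.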 The conditions noted are these: PfDHODH enzyme, DCIP absorbance 600 nm; higher = more signal, called active from +8 up or from −8 down.
A short description of test [15]: inhibition of PAO1 biofilm formation – strain PAO1, LB-PBS medium, absorbance 600 nm, primary screen (AID 1176). Note: test concentration not given here. The conditions noted are these: P. aeruginosa PAO1 growth/biofilm, A600, 12 h; higher = more signal.
The nature of test [16]: growth modulation of vineyard yeast isolate – strain RM11-1a, OD600, basal, 24 h, primary screen (AID 1177).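 Note: cultures grown under basal conditions with no added stressor; test concentration not given here.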 The conditions noted are these: S. cerevisiae RM11-1a growth, OD600, 24 h; higher = more signal, called active from +8 up or from −8 down.
Test [17] in a line: growth of efflux-deficient E. coli DRC39 – strain DRC39, OD650, 24 h, E. coli filamentation inducers, primary screen (AID 1178).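 Note: growth measured as culture turbidity by optical density at 650 nm; test concentration not given here.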 The conditions noted are these: E. coli DRC39 acrAB, higher = more signal, called active from +8 up or from −8 down.
Test [18] can be described thus: growth of efflux-deficient E. coli DRC39 – strain DRC39, OD650, 48 h, E. coli filamentation inducers, primary screen (AID 1179).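 Note: screen aims at cell division blockers that make cells filament.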 The conditions noted are these: E. coli DRC39 delta-acrAB growth, higher = more signal, called active from +8 up or from −8 down.
The nature of test [19]: viability profiling in RPMI8226 myeloma cells – cell-based, resazurin fluorescence, basal, 24 h, PK04 Diversity Set, profiling panel (AID 1180).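 Note: RPMI8826 multiple myeloma cell line at 5000 cells per well; test concentration not given here.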 The conditions noted are these: higher = more signal.
Test [20] has as its target E3 ubiquitin-protein ligase XIAP (Homo sapiens) (UniProt P98170). In words: small molecules binding XIAP protein – biophysical, small-molecule microarray, fluorescence 635 nm, primary screen (AID 1181).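 Note: score merges 667 nm emission and signal to noise over triplicate slides.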 The conditions noted are these: higher = more signal.

Chain of Dihydroorotate dehydrogenase (quinone), mitochondrial (Plasmodium falciparum (isolate 3D7)) (Q08210 whole entry, looked up): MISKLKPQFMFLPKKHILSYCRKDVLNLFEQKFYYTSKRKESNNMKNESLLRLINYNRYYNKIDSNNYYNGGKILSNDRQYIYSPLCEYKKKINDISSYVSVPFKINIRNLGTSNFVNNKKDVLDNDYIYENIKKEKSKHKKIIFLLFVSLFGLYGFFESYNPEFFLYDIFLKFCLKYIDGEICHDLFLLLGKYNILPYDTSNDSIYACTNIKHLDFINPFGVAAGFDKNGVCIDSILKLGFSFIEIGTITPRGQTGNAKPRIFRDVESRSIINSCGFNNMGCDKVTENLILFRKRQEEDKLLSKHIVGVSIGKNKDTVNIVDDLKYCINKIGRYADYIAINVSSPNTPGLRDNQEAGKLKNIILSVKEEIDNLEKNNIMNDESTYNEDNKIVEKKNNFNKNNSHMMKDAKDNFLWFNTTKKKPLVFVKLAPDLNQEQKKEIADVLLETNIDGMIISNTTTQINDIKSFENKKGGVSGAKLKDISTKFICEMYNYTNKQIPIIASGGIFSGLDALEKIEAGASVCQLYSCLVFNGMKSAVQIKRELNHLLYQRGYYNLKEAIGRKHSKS
Chain of E3 ubiquitin-protein ligase XIAP (Homo sapiens) (P98170 whole entry, looked up): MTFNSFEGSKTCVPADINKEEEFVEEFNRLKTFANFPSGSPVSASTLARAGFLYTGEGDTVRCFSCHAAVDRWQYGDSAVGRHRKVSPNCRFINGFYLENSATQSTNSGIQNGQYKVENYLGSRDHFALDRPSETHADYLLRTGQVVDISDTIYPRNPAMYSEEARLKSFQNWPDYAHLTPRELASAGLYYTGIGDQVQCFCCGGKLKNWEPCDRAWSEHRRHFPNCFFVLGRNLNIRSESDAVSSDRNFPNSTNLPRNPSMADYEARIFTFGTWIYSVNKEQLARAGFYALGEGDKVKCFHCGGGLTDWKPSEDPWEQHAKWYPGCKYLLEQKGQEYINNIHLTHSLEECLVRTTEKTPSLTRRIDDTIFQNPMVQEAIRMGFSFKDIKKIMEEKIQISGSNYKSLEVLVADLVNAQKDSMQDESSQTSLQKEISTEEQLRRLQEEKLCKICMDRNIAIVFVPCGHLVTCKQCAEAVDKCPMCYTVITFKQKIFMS

Take `NCCCCCNC(=O)[C@H]1C[C@H]2C(=O)NCC(=O)N2[C@H]1c1cccc(OCCO)c1`: the z-score in test [1] is 1.5; in [2], 0.118; in test [3], 0.79; in test [4], 0.892; in [5], 0.857; in [6], 0.538. The z-score in test [7] was 1.18 (inactive); in [8] it was -0.164; in test [9] it was -0.158; in test [10], 0.547 (inactive); in test [11], 0.871; in test [12], -0.0725 (inactive). The z-score is 0.998 (inactive) in test [13]; -0.242 (inactive) in test [15]; 0.0993 (inactive) in test [16]; 1.07 (inactive) in [17]; 1.23 (inactive) in test [18]; 0.616 in test [19]. The composite z-score in test [14] was -0.355 (inactive); in [20], -0.119.
In the case of `COC(=O)c1ccc(C(O)C2C=CC3C(=O)N(c4ccccc4)C(=O)C3N2Nc2ccc(C#N)cc2)o1` (stereo not given), the z-score was 0.88 in test [1]; 0.0728 in [2]; 2.04 in [3]; -0.182 in test [4]; -1.52 in [5]; 0.822 in test [6]. Also, the z-score in test [7] was -0.559 (inactive); in [8], 0.111; in [9], -0.849; in test [10], 0.276 (inactive); in [11], -0.407; in [12] it was -0.959 (inactive). In addition, the z-score is -0.582 (inactive) in [13]; 1.38 (inactive) in test [15]; 0.0055 (inactive) in test [16]; -1.52 (inactive) in test [17]; -0.249 (inactive) in test [18]; -0.357 in [19]. Also, the values for the composite z-score in test [14] and in test [20] were -0.847 (inactive) and -0.22, respectively.
For the molecule `Cc1cc(C)c(C(O)C2C=CC3C(=O)N(c4ccccc4)C(=O)C3N2Nc2ccc(C#N)cc2)c(C)c1` (stereo not given), the z-score was 0.0841 in test [1]; -1.06 in test [2]; 1.33 in test [3]; -0.448 in [4]; -0.127 in [5]; -1.71 in [6]. Also, the z-score in [7] was -1.51 (inactive); in test [8], 0.211; in [9] it was -0.308; in [10], 0.0763 (inactive); in test [11], -0.833; in test [12], 0.011 (inactive). Besides, the z-score was 0.0952 (inactive) in test [13]; 1.26 (inactive) in test [15]; 0.384 (inactive) in test [16]; -0.232 (inactive) in [17]; -0.185 (inactive) in test [18]; -0.451 in test [19]. Besides, the composite z-score in test [14] is 0.623 (inactive); in test [20], -0.253.
As for `[N-]=[N+]=NCc1ccccc1C[C@]1(C(=O)NCC(O)CO)N=C(c2ccc(OCCCO)cc2)O[C@H]1c1ccccc1N=[N+]=[N-]` (stereo not given in full), the z-score is -0.13 in test [1]; 1.27 in test [2]; -0.35 in [3]; -1.09 in test [4]; -1.11 in [5]; 0.0849 in test [6]. The z-score is 1.19 (inactive) in test [7]; -0.893 in test [8]; -0.384 in test [9]; 0.0953 (inactive) in test [10]; 0.207 in test [11]; 0.664 (inactive) in test [12]. Besides, the z-score was -0.403 (inactive) in test [13]; 0.208 (inactive) in test [15]; 2.8 (inactive) in test [16]; 1.22 (inactive) in [17]; 0.0128 (inactive) in test [18]; -0.986 in [19]. Moreover, the composite z-score was 1.83 (inactive) in test [14] and -0.0057 in [20].
On to `C=CC(=C)C1=CCO[C@@H]1[C@H]1CCCN1S(=O)(=O)c1ccccc1[N+](=O)[O-]`, for which the z-score in test [1] is -0.387; in test [2] it was 1.19; in [3], 0.324; in test [4], -1.69; in [5], -1.07; in test [6] it was 0.248. Also, the z-score in test [7] was -0.736 (inactive); in [8], -0.112; in test [9] it was -0.233; in [10] it was 0.707 (inactive); in test [11], 1.09; in test [12], -0.793 (inactive). Further, the z-score in test [13] is -0.22 (inactive); in test [15] it was -0.578 (inactive); in test [16], 0.223 (inactive); in test [17], 0.858 (inactive); in test [18], 0.714 (inactive); in test [19], 0.187. The composite z-score in test [14] is -0.426 (inactive); in test [20], -0.119.
Regarding `CC(=O)C1=CCC(c2ccccc2)N(S(=O)(=O)c2ccc(C)cc2)C1` (stereo not given), the z-score in test [1] was -0.346; in test [2], 0.0159; in [3], -0.727; in test [4], -0.0171; in test [5] it was -1.08; in test [6], -0.602. Besides, the z-score in test [7] was -1.35 (inactive); in test [8] it was 0.697; in [9], 0.329; in [10] it was 0.183 (inactive); in [11] it was -0.0399; in test [12] it was 0.832 (inactive). Further, the z-score in test [13] is -0.551 (inactive); in [15], 0.533 (inactive); in test [16], 0.227 (inactive); in test [17], 0.422 (inactive); in [18], 0.0116 (inactive); in test [19], -0.809. For the same molecule, the results for the composite z-score in test [14] and in test [20] were 0.746 (inactive) and -0.0773, respectively.
Regarding `Cc1cc(C)cc(N2C(=O)CS(=O)(=O)C2c2cccc([N+](=O)[O-])c2)c1` (stereo not given), the z-score in [1] was 1.26; in test [2] it was 0.869; in [3] it was 1.41; in [4] it was 0.871; in test [5] it was 1.47; in test [6], 0.994. Besides, the z-score in test [7] is 0.76 (inactive); in test [8], -0.327; in test [9], -0.744; in test [10], -0.913 (inactive); in test [11], -0.0507; in test [12], -0.658 (inactive). Besides, the z-score is -0.208 (inactive) in test [13]; -0.407 (inactive) in test [15]; -0.438 (inactive) in test [16]; 0.899 (inactive) in [17]; 1.04 (inactive) in test [18]; -0.194 in test [19]. In addition, the figures for the composite z-score in test [14] and in [20] were -2.1 (inactive) and -0.22, respectively.
For `COC(=O)[C@@]1(Cc2ccc(F)cc2)[C@H]2c3cc(C(=O)N4CCCC4)n(Cc4cccc5ccccc45)c3C[C@H]2CN1C(=O)c1ccccc1`, the z-score in [1] is -0.805; in [2] it was 0.42; in test [3], 0.0082; in test [4], -1.03; in [5], -1.07; in test [6], 3.8. Also, the z-score is -1.48 (inactive) in test [7]; 0.127 in test [8]; -0.779 in [9]; 0.785 (inactive) in test [10]; -0.296 in test [11]; 1.28 (inactive) in [12]. Also, the z-score is -1.53 (inactive) in test [13]; 0.784 (inactive) in test [15]; 0.0161 (inactive) in [16]; -1.11 (inactive) in [17]; -0.974 (inactive) in test [18]; -1.25 in [19]. The values for the composite z-score in [14] and in test [20] were -0.422 (inactive) and 0.487, respectively.
Turning to `O=C1N(CCS(=O)(=O)c2ccccc2)c2ccccc2C[C@@]12COC(c1ccc(OCCCO)cc1)=N2`, the z-score was -0.683 in [1]; 0.294 in test [2]; -1.48 in test [3]; -2.06 in test [4]; -0.517 in test [5]; -2.09 in test [6]. Moreover, the z-score in test [7] was 0.7 (inactive); in test [8], -1.06; in test [9], -0.554; in test [10], -0.455 (inactive); in test [11], -0.73; in test [12], 1.3 (inactive). Moreover, the z-score is -0.756 (inactive) in test [13]; 0.603 (inactive) in test [15]; 1.31 (inactive) in [16]; -0.0526 (inactive) in [17]; -0.726 (inactive) in test [18]; -0.816 in [19]. For the same molecule, the values for the composite z-score in test [14] and in test [20] were 0.558 (inactive) and 0.262, respectively.
